esBAF inh = blocks esBAF chromatin remodeling in mouse ES cells; 2% of 350,000 active; AID 602393; Bmi1-luciferase knock-in reporter, 24 h; 100% = twice the neutral-well signal; reporter increase, % at 12.5 µM; in the data active means activation above about 40%; inconclusive means no clear call, values can overlap the other calls;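 further: a rise in the Bmi1 reporter signal indicates esBAF inhibition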
FXN GAA850 act = increases GAA850 frataxin promoter reporter activity | AID 540364 | activation, % at 6 µM | HEK293 lucGAA850 FXN promoter luciferase reporter, 24 h; percent of 10 µM SAHA response | 0.56% of 360,000 active;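 active means activation above the average of all compounds screened plus 3 SD, cutoff fixed separately per campaign, cut at about 7.5% in these data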
Statin myotox sup = protects C2C12 myotubes from simvastatin toxicity | ATP luminescence, 48 h; scaled: DMSO 0, geranylgeraniol control 100 | rescue of ATP level, % at 7.49 µM | 0.78% of 330,000 active;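 active means mean ATP rescue above about 67%, or every replicate alone reaching that limit, limit read from the data, passing the limit was not always enough; inconclusive means no clear call, values can overlap the other calls; inactive means mean under the limit and some replicate under it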;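 further: myotubes were challenged with 10 µM simvastatin during compound exposure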
MITF TRPM1 HTS = increases MITF-driven TRPM1 promoter luciferase signal; activation, % at 12.5 µM; SK-MEL-5 TRPM1-promoter luciferase, 24 h; % of positive control, neutral wells = 0; AID 588334; 0.75% of 300,000 active;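 active means mean activation of at least 80% with every replicate also reaching 80%; inconclusive means mean reaches 80% but some replicate falls short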
Wnt bcat act = activators of Wnt/beta-catenin signaling | Wnt/beta-catenin reporter cell assay, activator, plate reader | activation, % at 9.35 µM | 1.2% of 300,000 active; in the data active means activation above about 30%, passing the limit was not always enough; inconclusive means no clear call, values can overlap the other calls
Each line names hits and unclear results; the compound was inactive in the other large screens. A selection: hits, their analogues and other compounds. The true share with any hit is near 3.3%.

O=C(Cc1ccc(Br)cc1)N1CCN(c2ccccc2O)CC1	esBAF inh 50.1
O=C(C[C@H]1C[C@@H]2c3cc(NC(=O)c4cccnc4)ccc3O[C@@H]2[C@@H](CO)O1)NCCc1ccccc1	none (no result: FXN GAA850 act, MITF TRPM1 HTS, Wnt bcat act)
COc1ccc(-c2ccc3sc4ccccc4c(=O)c3c2)cn1	Wnt bcat act 38.8
CC(Sc1nnc2ccccn12)C(=O)N1CCc2ccccc2C1 (stereo not given)	none (no result: esBAF inh, Statin myotox sup, Wnt bcat act)
N=C1/C(=C/c2ccc(OCc3ccccc3)cc2)C(=O)N=C2SC(CC(=O)N3CCOCC3)=NN12	esBAF inh 42.0
O=C1CCCC(O)=C1N=Nc1ccc(C(=O)O)cc1	none
C[C@H](CO)N1C[C@H](C)[C@H](CN(C)S(C)(=O)=O)Oc2ncc(/C=C/c3ccccc3)cc2C1=O	none (no result: FXN GAA850 act, MITF TRPM1 HTS, Wnt bcat act)
O=C(/C=C/c1ccccc1)Nc1cccc(C(=O)NCc2ccccc2)c1	none (no result: esBAF inh, FXN GAA850 act, Statin myotox sup, MITF TRPM1 HTS)
COc1ccc(NC(=O)N(C)C[C@H]2Oc3ccc(NC(=O)NC4CCCCC4)cc3CC(=O)N([C@@H](C)CO)C[C@H]2C)cc1	none (no result: FXN GAA850 act, MITF TRPM1 HTS, Wnt bcat act)
O=c1c2cnn(-c3ccc(F)cc3)c2ncn1Cc1cccnc1	none (no result: Wnt bcat act)
NC(=O)N/N=C/c1ccccc1OC(=O)c1cc2ccccc2oc1=O	none
CCCCCC(=O)N/N=C(\C)c1ccc(NC(=O)c2ccco2)cc1	none (no result: Wnt bcat act)
CC(C)(C)C(=O)O/N=C(\N)c1ccc(-c2csnn2)cc1	esBAF inh 84, MITF TRPM1 HTS 106, Wnt bcat act 53
Cc1nc2sc(-c3ccccc3)cc2c(=O)[nH]1	none
Cc1cccc(Oc2coc3cc(OC(=O)c4cc5ccccc5oc4=O)ccc3c2=O)c1	esBAF inh 53.6 (no result: Wnt bcat act)
Cc1cc(C)n(-c2cc(C(C)(C)C)nc3c(-c4ccccc4)cnn23)n1	MITF TRPM1 HTS 121, Wnt bcat act 56 (no result: esBAF inh, Statin myotox sup)
CCOC(=O)c1ccc(NC(=O)CCn2nnc3ccccc32)cc1	none (no result: Wnt bcat act)
COc1ccccc1-c1cc(C(F)(F)F)nc(S(=O)(=O)CCCC(=O)O)n1	none (no result: Wnt bcat act)
O=C(Nc1ccc(-c2cn3ccsc3n2)cc1)C1CC1	Wnt bcat act 41.7
Cc1ccc(Nc2cc(C)nc(-c3ccccc3O)n2)cc1	esBAF inh 53, Wnt bcat act 42 (no result: MITF TRPM1 HTS)
Clc1ccc(-n2nnc(-c3ncc[nH]3)n2)cc1Cl	esBAF inh 61.9, MITF TRPM1 HTS inconclusive
COc1ccc(S(=O)(=O)N(C)C[C@@H]2OCCCC[C@@H](C)Oc3ccc(NC(=O)CCC(F)(F)F)cc3C(=O)N([C@H](C)CO)C[C@@H]2C)cc1	none (no result: FXN GAA850 act, Statin myotox sup, MITF TRPM1 HTS, Wnt bcat act)
O=C(Nc1ccc(-c2nc3cccnc3s2)cc1)c1cccnc1Cl	Wnt bcat act 37.7
Cc1noc(C)c1S(=O)(=O)N(C)C[C@@H]1OCCCC[C@H](C)Oc2ccc(NS(C)(=O)=O)cc2C(=O)N([C@@H](C)CO)C[C@H]1C	none (no result: FXN GAA850 act, Statin myotox sup, MITF TRPM1 HTS, Wnt bcat act)
COc1ccc(CCNC(=O)COC(=O)/C=C/c2ccc(OC)c(OC)c2)cc1	none (no result: esBAF inh, Statin myotox sup)
O=C(NCC(c1ccco1)N1CCCCC1)c1cc2c(s1)CCCC2 (stereo not given)	none
Cc1cc(C)n(-c2cc(C(C)(C)C)nc3c(-c4ccc(Cl)cc4)cnn23)n1	none (no result: Wnt bcat act)
O=C(Nc1ccc(-c2nc3cccnc3s2)cc1)c1ccc(Cl)nc1	MITF TRPM1 HTS 89.2
Cc1ccc(-c2nc(-c3ccncc3)no2)cc1C	Wnt bcat act 39 (no result: MITF TRPM1 HTS)
Cc1cc(OCCN2CCOCC2)ccc1Cl	esBAF inh 42.6
CCO/C(C)=N/Oc1cnc2ccccc2c1	esBAF inh 66 (no result: FXN GAA850 act, MITF TRPM1 HTS)
C/C(=C\C(=O)Nc1cc(C)on1)c1ccccc1	esBAF inh inconclusive, MITF TRPM1 HTS 82 (no result: Wnt bcat act)
c1ccc2nc(-c3ccncc3)ccc2c1	none (no result: Statin myotox sup, MITF TRPM1 HTS, Wnt bcat act)
CCCCOC(=O)CSC1=C(C#N)C(c2ccc3c(c2)OCO3)CC(=O)N1 (stereo not given)	Statin myotox sup 101.5 (no result: Wnt bcat act)
COc1cccc(-c2cnc3c(c2)C(=O)N([C@H](C)CO)C[C@@H](C)[C@H](CN(C)Cc2ccncc2)O3)c1	none (no result: FXN GAA850 act, MITF TRPM1 HTS, Wnt bcat act)
O=C(O)Cn1c(O)c(C2=c3ccccc3=NC2=O)sc1=O	none
COc1ccccc1S(=O)(=O)N1CC[C@H]2[C@H](CO)Nc3ccc(-c4cccc(C#N)c4)cc3[C@H]21	none (no result: FXN GAA850 act, MITF TRPM1 HTS, Wnt bcat act)
CCSc1nnc(NC(=O)CSc2nc3c(cc2C#N)CCCC3)s1	none
Cc1cc2c(cc1C)/C(=C\C(N)=O)NC(C)(C)C2	Statin myotox sup 142 (no result: Wnt bcat act)
FC(F)(F)c1ccc(-c2csc(-c3ccno3)n2)cc1	esBAF inh 50.1 (no result: MITF TRPM1 HTS)
COCc1nc(-c2ccc(-c3ccc(C)cc3)nc2OC)no1	esBAF inh 42.7, Wnt bcat act 38.8 (no result: MITF TRPM1 HTS)

From PubChem
